The record followed here is ChEMBL document CHEMBL4513146, “CO-ADD screening of Karazin Kharkiv National University (Ukraine) compounds”.

Structures are written as SMILES. Entries with a potency or affinity are not part of this list.

In test [1] the test system is Klebsiella pneumoniae. Particulars: Concentration 32 ug.mL-1;; ASSAY_TEST Inhibition of Bacterial Growth; detection method Absorption (OD600); MEDIA CAMHB; plate type 384well; NBS; CORNING #3640; time 18 hr.
The subject of test [2] is Candida albicans. Particulars: Concentration 32 ug.mL-1; ASSAY_TEST Inhibition of Fungal Growth; detection method Absorption (OD530).
For test [3], the system named is Cryptococcus neoformans. Particulars: Concentration 32 ug.mL-1; ASSAY_TEST Inhibition of Fungal Growth; detection method Resazurin; Absorption (OD600-OD570); plate type 384well; NBS; CORNING #3640.

Consider `O=S(=O)(c1ccc2nncn2c1)N(Cc1cccc(Cl)c1)c1ccccc1`, for which the Inhibition in test [1] is recorded as 4.69%; in test [2] it was -1.59%; in test [3], -11.03%.
Taken in the same sequence, the figures for `Cc1ccc(Sc2nccn3c(=O)n(CC(=O)Nc4ccc(F)c(Cl)c4)nc23)c(C)c1` were -6.57%, 10.6% and -11.17%.
Taken in the same sequence, the figures for `Cc1nnc2c(SCC(=O)Nc3ccc(F)cc3F)nc3ccccc3n12` were 16.48%, 0.69% and -22.98%.
As to `Cc1ccccc1N1CCN(c2nccn3c(=O)n(CC(=O)NCc4cc(F)cc(F)c4)nc23)CC1`, the Inhibition was 4.01% in test [1], 0.32% in test [2] and -4.76% in test [3].
